# Results published in PubChem BioAssay.
# Where “and” joins values, the source holds several entries; their conditions need not be identical. Equal values may be shown once. Calls of active or inactive are those of the source. Unless noted, no stated cut-off is given here; in the data, active means inhibition above about 80%; inactive means the rest.
# Tests used:
# [1] = growth inhibition, single agent or in combination, cell-based, chromothripsis tumors, cisplatin or BGB combos (AID 1671449); details: LFS_MB_P medulloblastoma cells;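 further: cells exposed for 96 hours; 0% = vehicle DMSO and 100% = killing by high DMSO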
# [2] = BT084 cell growth, single and combined drugs, ICGC_MB145, cisplatin and BGB IC40 combos (AID 1671461); details: BT084 medulloblastoma cells, drug combinations, stronger effect = higher value;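 further: cells exposed to drugs for 96 hours; 0% = vehicle DMSO and 100% = high DMSO full killing control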
# [3] = growth inhibition, single agent and combos, cell-based, chromothripsis tumors, cisplatin or BGB combos (AID 1671450); details: HDN33 neuroblastoma cells, stronger effect = higher value;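 further: cells exposed to compound for four days; 0% = vehicle DMSO and 100% = cell killing by high DMSO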
# [4] = growth inhibition, single agents and combos, ICB984, cell-based, cisplatin or BGB combos, synergistic combos for chromothripsis tumors (AID 1671451; call rule not given here;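 further: cells exposed for 96 hours before readout; 0% = vehicle DMSO and 100% = killing by high DMSO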); details: ICB984 medulloblastoma cells, drug combinations, stronger effect = higher value
# [5] = growth inhibition, single agents and combos, LFS_MB_1R, cell-based, cisplatin or BGB combos, synergistic combos for chromothripsis tumors (AID 1671452); details: LFS_MB_1R medulloblastoma cells, stronger effect = higher value;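 further: cells exposed for 96 hours before readout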
# [6] = growth inhibition, single agents and combos, HTB85, cell-based, BGB or cisplatin IC20 combos, synergistic combos for chromothripsis tumors (AID 1671453); details: HTB85 osteosarcoma cells, drug combinations, stronger effect = higher value;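 further: cells exposed for 96 hours before readout; 0% = vehicle DMSO and 100% = high DMSO killing control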
# [7] = growth inhibition, single agents and combos, CRL2098, cell-based, BGB or cisplatin IC20 combos, synergistic combos for chromothripsis tumors (AID 1671454); details: CRL2098 osteosarcoma cells, drug combinations, stronger effect = higher value;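 further: cells exposed for 96 h before readout; 0% = vehicle DMSO and 100% = killing by high DMSO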
# [8] = growth inhibition, single agents and combos, HD-MB03, cell-based, BGB or cisplatin IC20 combos, synergistic combos for chromothripsis tumors (AID 1671455; in the data active means inhibition above about 83%;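 further: 0% = vehicle DMSO and 100% = high DMSO as cytotoxic control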); details: HD-MB03 medulloblastoma cells, stronger effect = higher value
# [9] = growth inhibition, single agents and combos, UWB1.289, cell-based, BGB or cisplatin combos, synergistic combos for chromothripsis tumors (AID 1671456); details: UWB1.289 ovarian carcinoma cells, stronger effect = higher value;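 further: cells exposed to compound for four days; 0% = vehicle DMSO and 100% = killing by high DMSO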
# [10] = growth inhibition, single agents and combos, LFS_MB_2R, cell-based, cisplatin combos, synergistic combos for chromothripsis tumors (AID 1671457); details: LFS_MB_2R medulloblastoma cells, stronger effect = higher value;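 further: cells exposed to compound for four days before readout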
# [11] = growth inhibition, MDA-MB-436, cell-based, BGB or cisplatin combos, synergistic combos for chromothripsis tumors (AID 1671458; call rule not given here;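 further: cells exposed for 96 hours; 0% = vehicle DMSO and 100% = killing by high DMSO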); details: MDA-MB-436 breast carcinoma growth inhibition, drug combinations, stronger effect = higher value
# [12] = UWB1.289_BRCA1 ovarian cancer growth, cell-based, BGB or cisplatin combinations (AID 1671459); details: UWB1.289 BRCA1 ovarian carcinoma, drug combinations, stronger effect = higher value
# [13] = drug combination toxicity in non-malignant astrocytes – cell-based, BGB or cisplatin IC20 combos, cytotoxicity control for chromothriptic childhood tumor combination screen (AID 1671460); details: Human astrocytes, viability inhibition, drug combinations, at 0.5 µM, stronger effect = higher value;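 further: cells exposed to compounds for 96 hours before viability readout; 0% = vehicle and 100% = killing control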
# [14] = RCMB18 cell growth, single agent and combined, cisplatin and BGB IC40 combos (AID 1671462); details: RCMB18 medulloblastoma cells, stronger effect = higher value;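 further: cells exposed to compound for four days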
# [15] = CRL1545 cell growth, single agent and combined, cisplatin and BGB IC20 combos (AID 1671464); details: CRL1545 osteosarcoma cells, stronger effect = higher value;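 further: cells exposed to compound for 96 hours before readout; 0% = vehicle DMSO and 100% = high DMSO killing control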
# [16] = measured here: combination with BGB IC40, at 0.05 µM
# [17] = measured here: with BGB IC20 combination, at 0.5 µM
# [18] = measured here: with cisplatin IC20 combination, at 0.5 µM
# [19] = measured here: combination with cisplatin, at 0.5 µM
# [20] = measured here: combination with cisplatin, at 5 µM
smiles,measurement,setting,value
CCc1c2c(nc3ccc(OC(=O)N4CCC(N5CCCCC5)CC4)cc13)-c1cc3c(c(=O)n1C2)COC(=O)C3(O)CC (stereo not given),inhibition,[1]; [16],-19.5% and -4.73% and -44.6%
same,inhibition,[2]; at 0.5 µM,-22.5% (inactive) and 1.41% (inactive) and -20.7% (inactive)
O=c1cc(-c2ccc(O)cc2)[nH]c(=S)[nH]1,inhibition,"[1]; at 0.5 µM, stronger effect = higher value",85.3% (active)
same,inhibition,"[1]; measured here: combination with BGB IC20, at 0.005 µM",-1.36%
same,inhibition,"[1]; measured here: combination with BGB IC40, at 0.005 µM",-7.24%
same,inhibition,[1]; [16],-1.51%
same,inhibition,"[1]; measured here: combination with cisplatin, at 0.5 µM, stronger effect = higher value",79.3%
same,inhibition,"[1]; measured here: combination with cisplatin, at 5 µM, stronger effect = higher value",3.08%
same,inhibition,"[3]; BGB combo, at 5 µM",-16.4%
same,inhibition,[3]; at 0.5 µM,-17.1% (inactive)
same,inhibition,"[3]; cisplatin combo, at 5 µM",-30.3%
same,inhibition,[3]; [17],-22.1%
same,inhibition,[3]; [18],-12.8%
same,inhibition,"[3]; single agent, at 5 µM",-27.7%
same,inhibition,"[4]; BGB IC20 combo, at 0.005 µM",-9.88%
same,inhibition,"[4]; BGB IC40 combo, at 0.005 µM",-25.6%
same,inhibition,"[4]; BGB IC40 combo, at 0.05 µM",-24.8%
same,inhibition,[4]; at 0.5 µM,-27.2% (inactive)
same,inhibition,"[4]; cisplatin combo, at 0.05 µM",-31.2%
same,inhibition,"[4]; cisplatin combo, at 0.5 µM",-50.4%
same,inhibition,"[4]; cisplatin combo, at 5 µM",-7.23%
same,inhibition,"[4]; measured here: 5 uM single agent, at 5 µM",-15.4%
same,inhibition,[5]; at 0.5 µM,-1.38% (inactive)
same,inhibition,[5]; [16],-3.87%
same,inhibition,[5]; [19],-24.1%
same,inhibition,[5]; [20],1.81%
same,inhibition,[6]; at 0.5 µM,-22.5% (inactive)
same,inhibition,"[6]; measured here: with BGB IC20, at 0.5 µM",-21.9%
same,inhibition,"[6]; measured here: with BGB IC20, at 5 µM",-6.6%
same,inhibition,"[6]; measured here: with cisplatin IC20, at 0.5 µM",-20.1%
same,inhibition,"[6]; measured here: with cisplatin IC20, at 5 µM",14%
same,inhibition,"[6]; single agent, at 5 µM",-1.02%
same,inhibition,[7]; at 0.5 µM,-53% (inactive)
same,inhibition,"[7]; measured here: combination with BGB at IC20, at 0.5 µM",-28.7%
same,inhibition,"[7]; measured here: combination with cisplatin at IC20, at 0.5 µM",-91.5%
same,inhibition,[8]; at 0.5 µM,-13.4% (inactive)
same,inhibition,"[8]; measured here: combo with BGB at IC20, at 0.5 µM",-10.4%
same,inhibition,"[8]; measured here: combo with cisplatin at IC20, at 0.5 µM",-24.5%
same,inhibition,[9]; at 0.5 µM,-11.6% (inactive)
same,inhibition,"[9]; measured here: inhibition with BGB combination, at 0.05 µM",-5.24%
same,inhibition,"[9]; measured here: inhibition with cisplatin combination, at 0.05 µM",-19.2%
same,inhibition,[10]; at 0.5 µM,-8.7% (inactive)
same,inhibition,[10]; [19],-16.1%
same,inhibition,[10]; [20],-5.06%
same,inhibition,[11]; at 0.5 µM,-9.32% (inactive)
same,inhibition,"[11]; measured here: BGB combination, at 0.5 µM",-13.5%
same,inhibition,"[11]; measured here: BGB combination, at 5 µM",-8.05%
same,inhibition,"[11]; measured here: cisplatin combination, at 0.5 µM",-15.9%
same,inhibition,"[11]; measured here: cisplatin combination, at 5 µM",-5.07%
same,inhibition,"[12]; BGB combination, concentration series, at 5 µM",-21.3%
same,inhibition,[12]; at 0.5 µM,-19.2% (inactive)
same,inhibition,"[12]; cisplatin combination, concentration series, at 5 µM",2.65%
same,inhibition,[13],-9.33% (inactive)
same,inhibition,[13]; measured here: combo with BGB IC20,-17.6%
same,inhibition,[13]; measured here: combo with cisplatin IC20,-15.4%
same,inhibition,[2]; at 0.5 µM,6.07% (inactive)
same,inhibition,"[2]; cisplatin combination, at 0.5 µM",-1.5%
same,inhibition,"[2]; cisplatin combination, at 5 µM",-121%
same,inhibition,"[2]; measured here: BGB IC40 combination 0.05 uM, at 0.05 µM",27.5%
same,inhibition,"[2]; single agent, at 5 µM",15.9%
same,inhibition,[14]; at 0.5 µM,-1.5% (inactive)
same,inhibition,"[14]; cisplatin combo, at 5 µM",-3.95%
same,inhibition,"[14]; measured here: BGB IC40 combination, at 0.05 µM",-13.5%
same,inhibition,[14]; [19],-10.5%
same,inhibition,"[14]; single agent, at 5 µM",21.7%
same,inhibition,[15]; at 0.5 µM,-18.8% (inactive)
same,inhibition,[15]; [17],-19.4%
same,inhibition,[15]; [18],-20.3%
same,inhibition,"[15]; single agent, at 0.05 µM",0.873%
same,inhibition,"[15]; single agent, at 5 µM",-68.2%
